# SMN2 splice up – SMN2 splice variant enhancement; HEK293 SMN2-luciferase splicing reporter, luminescence, 30-36 h; Potency, µM (top dose mostly 46.1 µM), without a hit: top-dose activity change, positive = activation, usual class: activators; hit rate 2.8% among 210,000; also: % of control where 0% means no effect; nearly all actives have a fitted effect of over 55% in size
#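 HEK293 cells carry an SMN2 […]–luciferase reporter in which exon 7 inclusion puts luciferase in frame. Cells were plated 10-12 h before compound addition, then incubated 30-36 h at 37C. ONE-Glo luminescence was read; sodium butyrate at 4.5 mM final served as control.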
# ELG1 genotoxic – induces genotoxicity in HEK293T cells with luciferase-tagged ELG1 | HEK293T ELG1-luciferase reporter, luminescence, 16 h | Potency, µM (titrated, usually from 46 µM), inactives show top-dose activity change, positive = activation, usual class: activators | hit rate 1.3% among 330,000 | AID 504466; also: % of control where 0% means no effect; nearly all actives have a fitted effect of over 60% in size
#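 DMSO vehicle served as control against compound-treated ELG1-luciferase HEK293T cells; exposure lasted 16 hr at 37 °C and 5% CO2, followed by ONE-Glo luminescence detection after 30 min.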
# FLuc counter – counter-screen for miR-21 project: firefly luciferase inhibitors or activators; P08659; purified FLuc, Km substrates, luminescence inhibition; hit rate 6.9% among 360,000; AID 588342; Potency, µM (doses to about 57.5 µM), without a hit: at the highest dose activity change, negative = inhibition, actives largely listed as inhibitors;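 also: plate controls were vehicle for no effect and reference inhibitor for full effect; nearly all actives have a fitted effect of over 55% in size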
# Target sequence (P08659 whole entry, looked up): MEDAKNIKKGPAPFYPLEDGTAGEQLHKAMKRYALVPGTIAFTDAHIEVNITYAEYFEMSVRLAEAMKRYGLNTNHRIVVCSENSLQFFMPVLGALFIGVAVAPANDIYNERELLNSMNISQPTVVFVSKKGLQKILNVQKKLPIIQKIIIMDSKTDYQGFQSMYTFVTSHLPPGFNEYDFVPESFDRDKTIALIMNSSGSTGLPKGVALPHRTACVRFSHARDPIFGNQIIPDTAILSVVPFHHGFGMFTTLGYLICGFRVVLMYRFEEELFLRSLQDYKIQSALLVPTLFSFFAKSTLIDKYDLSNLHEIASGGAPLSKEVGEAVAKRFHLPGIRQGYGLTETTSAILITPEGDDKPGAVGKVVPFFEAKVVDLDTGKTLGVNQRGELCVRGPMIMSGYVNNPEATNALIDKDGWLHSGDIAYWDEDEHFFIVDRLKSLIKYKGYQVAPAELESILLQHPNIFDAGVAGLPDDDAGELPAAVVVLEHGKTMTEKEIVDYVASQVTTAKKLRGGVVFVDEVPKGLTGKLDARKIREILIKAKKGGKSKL
#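 Biochemical qHTS of compounds, final roughly 60 µM downward over six points, against 10 nM purified firefly luciferase using Km concentrations of substrates (10 uM D-luciferin, 10 uM ATP) in Tris acetate pH 7.5 buffer; luminescence output.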
# Rab9 promoter act – activators of Rab9 promoter. Potency, µM (series often up to 9.22 µM), for inactives: at the top dose activation, negative = inhibition, hits mostly activators. hit rate 2.8% among 320,000. Huh7 Rab9 promoter-luciferase reporter, luminescence, 24 h; also: % of control where 0% means no effect; nearly all actives have a fitted effect of over 60% in size
#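 Cell-based reporter: Huh7 stable for Rab9 promoter-driven luciferase, plated in reduced-serum medium with 10% FBS at 1500 cells/well, compound-treated 24 h at 37 °C, luminescence read after 10 min reagent.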
# NPC1 promoter act – NPC1 promoter activation | Huh7 NPC1 promoter luciferase reporter, 24 h | Potency, µM (top dose mostly 9.22 µM), for the others: at the highest dose activation, usual class: activators | hit rate 2.4% among 320,000; also: % of control where 0% means no effect; nearly all actives have a fitted effect of over 60% in size
#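 Quantitative HTS used a cell-based reporter: Huh7 cells stably bearing the NPC1 promoter upstream of luciferase were treated with compounds for 24 h, and promoter activation was read as luminescence.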
# * marks the source's active call; other numbers are inactive results; ? = inconclusive; . = no result given; [ ] = dose if it differs, or a comment. Most compounds without a hit are left out; they make up all but 7.4% or so of the library. Calls follow the shape of the dose curve; as a rule, active = well fitted curve in the direction sought with a large enough effect; inconclusive = small, poorly fitted or top-dose-only effect, or another doubt; inactive = no such curve, though single readings can be large; an effect the other way counts as inactive or inconclusive. Potency is read from the fitted curve at half-maximal effect.
SMILES,SMN2 splice up,ELG1 genotoxic,FLuc counter,Rab9 promoter act,NPC1 promoter act
O=C(COc1ccc(Cl)cc1Br)Nc1ccncc1,.,?,9.5µM*,2%,?
O=C(Nc1nc2c(s1)CCc1ccccc1-2)c1cccs1,9%,9%,13µM*,?,?
O=[N+]([O-])c1ncccc1OCc1ccc(Cl)c(Cl)c1,.,18µM*,24µM*,?,?
CC(=O)c1c(C)[nH]c(C(=O)Nc2nc(-c3ccc(Cl)cc3)cs2)c1C,-45%,-13%,-7%,-3%,-2%
CC1CCc2c(sc3ncnc(SCC(=O)N(C)C4CCS(=O)(=O)C4)c23)C1 (stereo unspecified),.,-2%,.,.,.
COc1ccc2oc(=N)c(C(=O)Nc3ccccc3Cl)cc2c1,.,?,0.54µM*,2.5µM*,3.5µM*
O=C(O)COc1ccccc1/C=N/NC(=O)c1ccc2c(c1)OCCO2,.,3%,1.5µM*,0%,0%
COc1ccc(-c2cc3ncc(C)n3c(Nc3ncccc3C(N)=O)n2)cc1OC,.,.,.,-17%[46.1 µM],-10%[46.1 µM]
COc1ccccc1NCC(=O)c1ccc(C)c(C)c1,.,0%,17µM*,-1%,2%
Cc1ccc(S(=O)(=O)CCC(=O)OCC(=O)Nc2ccc(N3CCOCC3)cc2)cc1,.,-1%,?,-1%,3%
CCOC(=O)c1ccc2nc3c(cc2c1)CCS3,11%,?,19µM*,19%,?
CCCNC(=O)c1oc2ccc3c(c2c1C)C(O)CC(C)(C)O3 (stereo unspecified),.,9%,-8%,20%,7%
Cc1ccc(NC(=O)CN2CCN(C(=O)c3ccco3)CC2)cc1,.,0%,-2%,-4%,-6%
CCOC(=O)N1CCN(C(=O)c2ccc3nc(N4CCCCC4)sc3c2)CC1,14%,-1%,-15%,14%,21%
COc1ccc(CNC(=S)Nc2ccccc2F)cc1,.,-1%,-9%,8%,8%
O=C1C2CC=CCC2C(=O)N1Cc1nnc(-c2ccccc2Br)o1 (stereo unspecified),.,8%,?,2%,0%
N#CCSc1nnc(-c2sc3ccccc3c2Cl)o1,-23%,2%,17µM*,12%,1%
COc1ccc(-n2nc(C(=O)NCC(=O)NC3CCCCC3)c3ccccc3c2=O)cc1,.,-17%,?,11%,2%
COc1ccc(C(=O)Nc2noc3ccccc23)cc1,?,.,0.24µM*,.,.
O=C(Oc1ccc2ccccc2c1Cl)N1CCCCCC1,13µM*,?,1.1µM*,0.56µM*,1.1µM*
O=C(CSc1nnc(NC(=O)c2ccccc2[N+](=O)[O-])s1)NCC1CCCO1 (stereo unspecified),.,2%,17µM*,4%,6%
Cc1cc2nc(CSc3ccccc3)cc(=O)n2[nH]1,14%,-5%,?,6%,10%
CCc1ccc2[nH]c(=O)c(-c3ccccc3)c(O)c2c1,.,3%,21µM*,6%,-3%
COc1ccccc1CC(=O)Nc1ccc2c(C)cc(=O)oc2c1,.,0%,-4%,-5%,-3%
O=C(NCCc1ccccc1Cl)c1ccc(Cn2c(=O)c3cccn3c3cccnc32)cc1,.,.,-2%,.,.
SMILES,SMN2 splice up,ELG1 genotoxic,FLuc counter,Rab9 promoter act,NPC1 promoter act
NC(=O)c1ccc(NC(=O)COC(=O)CNC(=O)c2sc3ccccc3c2Cl)cc1,.,1%,6.7µM*,-9%,-2%
C/C(=C\c1ccccc1)C(=O)Nc1nccs1,11µM*,?,9.5µM*,3.5µM*,2.5µM*
CCCOc1ccc(-c2nc(-c3ccc(N)cc3)cs2)cc1,.,5%,7.6µM*,?,24%
Cc1cc(C)cc(C(=N)c2ccccc2Cc2cccc3ccccc23)c1,-17%[9.22 µM],.,.,.,.
Cc1cc(C)c2nc(N3CCCC(C(=O)NCCCN4CCOCC4)C3)sc2c1 (stereo unspecified),14µM*,15%,?,?,23%
O=C1C2C3C=CC(C2C(=O)N1CN1CCOCC1)C1C2C(=O)N(CN4CCOCC4)C(=O)C2C31 (stereo unspecified),3%[9.22 µM],.,.,.,.
N/C(=N\OC(=O)Cc1cccs1)c1ccc([N+](=O)[O-])cc1,?,10%,?,-1%,2%

# Source: PubChem
